Test systems include SBK1; SGK2; SGK3; SIK2; SLK; SNRK; SRC; SRMS; SRPK1; SRPK2; SRPK3; STK16.
Details in all cases: Compound Concentration (nM):1000
The test system of assay [1] is T1, RSK3(Kin.Dom.1-N-terminal).
T1 construct: gene RPS6KA2

Assay [2] concerns T2, RSK3(Kin.Dom.2-C-terminal).
T2 construct: gene RPS6KA2

Assay [3] has as its system T3, RSK4(Kin.Dom.1-N-terminal).
T3 construct: gene RPS6KA6

In assay [4] the test system is T4, RSK4(Kin.Dom.2-C-terminal).
T4 construct: gene RPS6KA6

A further assay concerns T5, S6K1.
T5 construct: gene RPS6KB1

The subject of another assay is T6, SGK.
T6 construct: gene SGK1

Another assay concerns T7, SIK.
T7 construct: gene SIK1

The subject of a further assay is T8, SNARK.
T8 construct: gene NUAK2

Each structure is given as a SMILES string.
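Note: KINOMEscan scanMAX binding as percent activity remaining versus control; lower means stronger binding.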

On to `O=C1Nc2ccc(C(=O)c3ccco3)cc2C1=Cc1cc(Cl)c(O)c(Cl)c1` [GW406108X], for which the “Percent Control” value was 74% in assay [1]; 51% in [2]; 53% in assay [3]; 32% in assay [4]; 74% in the assay with S6K1; 100% in the assay with SBK1. The “Percent Control” value with SGK2 is 100%; in the assay with SGK3, 74%; in the assay with SGK, 83%; with SIK2, 100%; in the assay with SIK, 93%; with SLK, 100%. For the same molecule, the “Percent Control” value is 79% in the assay on SNARK; 100% with SNRK; 100% in the assay with SRC; 89% in the assay on SRMS; 88% in the assay with SRPK1; 100% in the assay with SRPK2. Further, the “Percent Control” value with SRPK3 is reported as 100%; in the assay with STK16 it was 60%.
`CN(C)CCNC(=O)Nc1ccc(N(C)c2ccnc(Nc3ccc(CS(C)(=O)=O)cc3)n2)cc1.Cl` [GW830900A]: the “Percent Control” value in assay [1] is 100%; in assay [2] it was 94%; in assay [3] it was 74%; in assay [4], 87%; in the assay with S6K1 it was 85%; in the assay on SBK1 it was 95%. The “Percent Control” value in the assay with SGK2 was found to be 80%; in the assay on SGK3, 84%; in the assay with SGK, 48%; with SIK2, 73%; in the assay on SIK it was 74%; with SLK it was 42%. Further, the “Percent Control” value is 43% in the assay on SNARK; 77% in the assay with SNRK; 100% in the assay on SRC; 95% with SRMS; 17% in the assay on SRPK1; 100% in the assay on SRPK2. The “Percent Control” value in the assay with SRPK3 turned out to be 7.7%; in the assay with STK16 it was 30%.
`Cl.c1ccc(Cc2nc3ccc(Nc4ncnc5ccccc45)cc3[nH]2)cc1` [GR269666A]: the “Percent Control” value in assay [1] was 100%; in assay [2] it was 100%; in assay [3], 100%; in assay [4], 98%; in the assay with S6K1 it was 100%; with SBK1, 100%. The “Percent Control” value in the assay on SGK2 is 100%; in the assay with SGK3, 81%; in the assay on SGK, 100%; with SIK2, 82%; with SIK, 100%; in the assay on SLK, 100%. Further, the “Percent Control” value in the assay on SNARK, with SNRK, in the assay on SRC, in the assay with SRMS, in the assay with SRPK1 and in the assay with SRPK2 was 100% in each case. Moreover, the “Percent Control” value turned out to be 78% in the assay on SRPK3 and 100% with STK16.
Regarding `COC(=O)Nc1nc2ccc(Oc3ccc(NC(=O)Nc4cc(C(F)(F)F)ccc4F)cc3)cc2s1.Cl` [GW693917A], the “Percent Control” value is 65% in [1]; 91% in [2]; 76% in [3]; 79% in assay [4]; 54% in the assay with S6K1; 100% in the assay on SBK1. Moreover, the “Percent Control” value is 80% in the assay with SGK2; 78% in the assay with SGK3; 87% in the assay on SGK; 68% in the assay with SIK2; 98% in the assay with SIK; 68% with SLK. Besides, the “Percent Control” value with SNARK was 86%; in the assay on SNRK it was 100%; in the assay with SRC, 54%; in the assay on SRMS, 92%; in the assay on SRPK1, 86%; in the assay with SRPK2, 90%. Besides, the “Percent Control” value with SRPK3 stood at 74%; with STK16, 76%.
Consider `NS(=O)(=O)c1ccc(N/N=C2\C(=O)Nc3ccc(C(=O)NCc4ccncc4)cc32)cc1` [GW300657X], for which the “Percent Control” value in assay [1] is 100%; in assay [2], 80%; in [3], 56%; in assay [4], 80%; with S6K1, 78%; in the assay on SBK1 it was 37%. Further, the “Percent Control” value with SGK2 came out at 81%; in the assay on SGK3 it was 12%; with SGK, 36%; with SIK2, 100%; in the assay with SIK, 95%; in the assay with SLK it was 100%. In addition, the “Percent Control” value with SNARK was 8.9%; in the assay on SNRK it was 100%; in the assay with SRC, 100%; in the assay with SRMS it was 93%; in the assay on SRPK1 it was 89%; in the assay with SRPK2, 6.6%. For the same molecule, the “Percent Control” value in the assay with SRPK3 is 72%; in the assay on STK16, 23%.
Take `CC1=C(C(=O)Nc2ccc3[nH]ncc3c2)C(c2ccc3ccccc3c2)CC(=O)N1` (centres unmarked) [GSK270822A]: the “Percent Control” value was 84% in [1]; 100% in assay [2]; 67% in [3]; 95% in assay [4]; 67% with S6K1; 48% with SBK1. Also, the “Percent Control” value in the assay with SGK2 is 69%; with SGK3 it was 42%; in the assay on SGK it was 69%; in the assay on SIK2, 86%; with SIK it was 100%; in the assay with SLK, 83%. The “Percent Control” value in the assay with SNARK is 7.1%; with SNRK, 95%; in the assay with SRC, 74%; with SRMS, 100%; with SRPK1, 85%; in the assay on SRPK2, 100%. For the same molecule, the “Percent Control” value in the assay on SRPK3 was found to be 100%; with STK16, 88%.
`Cl.O=C(O[C@H]1CN[C@H](C#Cc2cc3ncnc(Nc4ccc5c(cnn5Cc5ccccc5)c4)c3s2)C1)N1CCOCC1` [GSK200398A]: the “Percent Control” value is 92% in assay [1]; 89% in assay [2]; 80% in [3]; 83% in [4]; 100% in the assay on S6K1; 100% in the assay with SBK1. The “Percent Control” value in the assay on SGK2 was found to be 97%; in the assay on SGK3 it was 99%; in the assay with SGK, 99%; in the assay with SIK2, 69%; in the assay on SIK it was 100%; with SLK it was 98%. Moreover, the “Percent Control” value is 100% in the assay on SNARK; 100% in the assay with SNRK; 100% in the assay on SRC; 92% in the assay on SRMS; 84% in the assay on SRPK1; 85% in the assay with SRPK2. The “Percent Control” value in the assay with SRPK3 and in the assay on STK16 was 100% throughout.
Regarding `CN(C)c1cc2c(Nc3ccc4c(cnn4Cc4ccccc4)c3)ncnc2cn1` [GW282974X], the “Percent Control” value was 100% in [1]; 93% in assay [2]; 75% in assay [3]; 74% in assay [4]; 95% in the assay with S6K1; 100% with SBK1. For the same molecule, the “Percent Control” value in the assay on SGK2 was found to be 99%; with SGK3, 99%; with SGK it was 98%; in the assay with SIK2, 71%; with SIK, 29%; in the assay on SLK, 81%. Moreover, the “Percent Control” value in the assay with SNARK was 100%; in the assay on SNRK, 88%; in the assay on SRC it was 100%; in the assay on SRMS, 74%; in the assay with SRPK1, 82%; in the assay on SRPK2, 100%. For the same molecule, the “Percent Control” value in the assay with SRPK3 amounted to 97%; in the assay on STK16 it was 88%.
`CCS(=O)(=O)c1ccc(OC)c(Nc2ncc(-c3cccc(OC)c3)o2)c1` [GW580509X]: the “Percent Control” value in [1] is 100%; in assay [2], 100%; in assay [3], 94%; in assay [4], 100%; in the assay on S6K1 it was 100%; in the assay on SBK1, 100%. For the same molecule, the “Percent Control” value was 100% in the assay on SGK2; 91% in the assay with SGK3; 100% with SGK; 91% in the assay with SIK2; 97% in the assay with SIK; 100% in the assay on SLK. Further, the “Percent Control” value in the assay on SNARK is 96%; in the assay with SNRK, 100%; with SRC, 26%; with SRMS, 54%; with SRPK1, 96%; in the assay on SRPK2 it was 100%. Also, the “Percent Control” value in the assay on SRPK3 was found to be 100%; in the assay with STK16 it was 37%.
With `CCS(=O)(=O)c1ccc(OC)c(Nc2ncc(-c3cccc(F)c3)o2)c1` [GW621970X], the “Percent Control” value was 100% in [1]; 100% in [2]; 100% in [3]; 100% in assay [4]; 93% in the assay on S6K1; 100% in the assay with SBK1. Further, the “Percent Control” value is given as 100% in the assay with SGK2; 98% with SGK3; 100% in the assay with SGK; 63% in the assay with SIK2; 100% with SIK; 100% in the assay with SLK. For the same molecule, the “Percent Control” value was 100% in the assay with SNARK; 100% in the assay on SNRK; 19% in the assay with SRC; 67% with SRMS; 92% in the assay on SRPK1; 97% in the assay with SRPK2. Moreover, the “Percent Control” value with SRPK3 came to 100%; with STK16, 38%.
